In the library only some 2.2% were active in any assay of this set; here they are far more common.
CRFBP-R2 agonist: agonists of CRF-BP/CRF-R2 complex, primary screen, cell-based, HEK293, calcium dye fluorescence, uHTS; hit rate 0.46% among 350,000; calcium dye fluorescence (FLIPR); percent of saturating CRF peptide response; activation, % at 13.2 µM; AID 588473, 2011;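 active = activation of at least 50%, plus an integration ratio under a set limit after plate pattern correction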;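 note: plate controls were neutral control wells without compound for no effect and CRF at EC100 for full effect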
CRFR2-BP antag: antagonists of CRF-BP/CRF-R2 complex, primary screen, cell-based, HEK293, calcium dye fluorescence, uHTS; hit rate 0.59% among 350,000; AID 588475, 2011; CRF-induced calcium fluorescence; inhibition, % at 11.8 µM;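 active = inhibition of the ligand-induced calcium signal above about 50% at the single tested concentration, limit read from the data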
cardiac RTF act: cardiac RTF calcium sensitivity activators, primary screen, biochemical, IANBD-TnC fluorescence, EC20 calcium; Troponin I, cardiac muscle (Homo sapiens) + Troponin T, cardiac muscle (Homo sapiens) + …; IANBD-labeled TnC RTF fluorescence at EC20 calcium; 0% EC20 calcium, 100% full calcium; activation, % at 7.2 µM; hit rate 0.24% among 340,000;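 active = activation above the mean over all tested compounds plus 3 SD, cut at about 30% in these data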;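 note: rise in fluorescence read as greater calcium sensitivity of cardiac thin filaments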
Myeloid diff MLP: induction of myeloid progenitor differentiation, primary screen, cell-based, flow cytometry, MLPCN library; ER-HoxA9 myeloid progenitors, lysozyme-GFP differentiation; hit rate 1% among 360,000; calls only at 10 µM;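 active = normalized GFP-positive differentiation at or above the plate's own cutoff, the solvent-only control mean plus 3 SD; inconclusive = no clear call, values can overlap the other calls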;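 note: cells exposed to compound for four days before flow analysis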
Cardiac RTF inh: cardiac RTF calcium sensitivity inhibitors, primary screen, biochemical, IANBD-TnC fluorescence, EC70 calcium; AID 493244, 2011; hit rate 0.12% among 340,000; IANBD-labeled cardiac RTF, Ca2+ fluorescence; inhibition, % at 7.15 µM;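 active = inhibition above the mean inhibition of all tested compounds plus 3 SD, cut at about 17% in these data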;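 note: assay run at fixed EC70 calcium of 1.6 mM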
An asterisk follows results filed as active; i = inactive; ? = inconclusive; / = no result given; + = active, no number.

SMILES	CRFBP-R2 agonist	CRFR2-BP antag	cardiac RTF act	Myeloid diff MLP	Cardiac RTF inh
C[C@@H]1CCCCO[C@@H](CN(C)CC2CC2)[C@@H](C)CN([C@H](C)CO)C(=O)c2cc(N(C)C)ccc2O1	0.5	65.7*	/	i	/
CCOC(=O)C1CCN(C(=O)c2cc3cc(Br)ccc3oc2=O)CC1	-0.8	19.0	-2.8	i	-37.6
CCc1ccc2nc(SCC(=O)Nc3ccccc3N3CCOCC3)c(C#N)cc2c1	2.4	7.0	4.1	+	3.7
N#CCC(=O)Nc1ccc(C(=O)OCc2ccccc2Oc2ccccc2)cc1	2.2	1.2	-5.0	+	9.1
O=c1nc(-c2ccccc2)n(-c2ccc(Cl)cc2)[nH]1	90.5*	39.2	2.4	i	-0.3
CCOC(=O)c1sc(-c2ccc(C(F)(F)F)cc2)nc1O	57.9*	53.5*	-0.5	i	-5.4
Brc1ccc(-c2nc(N/N=C/c3cccnc3)c3ccccc3n2)cc1	-0.7	-31.8	1.3	+	-14.0
CCCCCCc1cc2cc(/C(N)=N/NC(=O)c3ccncc3)c(=O)oc2cc1O	102.3*	-47.6	11.1	i	-3.8
CCCn1c(SCC(=O)NNC(=O)c2ccc(C)cc2)nnc1C(C)C	-1.4	20.4	2.9	i	-5.2
O=C(/C=C/c1ccc2ccccc2n1)c1cc(Br)ccc1O	1.7	-1.5	6.7	+	-27.0
Fc1ccc(C2c3cccn3CCN2C(=S)Nc2cccc(F)c2)cc1 (stereo not drawn)	6.2	53.0*	6.0	i	-0.6
COc1cc(NC(=O)CCNC(=O)Cn2cnc3sc4c(c3c2=O)CCCC4)cc(OC)c1OC	0.6	0.4	0.1	+	5.6
Cc1ccc(S(=O)(=O)N2CCCC(C(=O)NCCc3ccc(S(N)(=O)=O)cc3)C2)cc1 (stereo not drawn)	1.6	2.7	-3.0	?	-9.4
Cc1ccc(NC(=S)NCc2ccccn2)cc1	0.6	74.5*	2.3	i	-11.6
Cc1ccn2c(NC3CCCCC3)c(-c3cccc(SC4CCCCC4)c3)nc2c1	1.2	-3.9	4.3	i	-1.8
Cc1cc(C)nc(SCc2ccc(C(=O)NNC(=O)Nc3cccc(Cl)c3)cc2)n1	0.1	69.5*	-1.1	i	-1.6
CCOC(=O)C1=C(C)N=c2s/c(=C/c3ccc(OCC(=O)O)cc3)c(=O)n2C1c1cc(OC)c(OC)c(OC)c1 (stereo not drawn)	-1.1	-13.5	-0.9	i	-4.2
CC(=O)Nc1ccc(CN(C)c2c(C)nc3ccc(C(=O)N(C)Cc4ccco4)cn23)cc1	/	/	/	i	/
Cn1nc(-c2ccc(Cl)cc2)c2cc(C(=O)NC3CC3)sc21	0.6	3.6	8.2	i	-4.3
CCC(CN(C)C)Oc1cc(NCc2ccccc2)c2ncn(C(C)C)c2c1 (stereo not drawn)	1.8	-2.2	10.3	+	0.6
Nc1c(-c2ccc(C(F)(F)F)cc2)nc2ncccn12	/	/	/	i	/
c1ccc(C(c2nnnn2Cc2cccs2)N2CCN(C3CCCC3)CC2)cc1 (stereo not drawn)	-2.5	65.1*	-3.2	i	-18.0
CC(C)c1ccc(NC(=O)CSc2ncccc2C(=O)Oc2cccc([N+](=O)[O-])c2)cc1	0.1	0.8	-6.0	i	7.6
Cc1ccc(CCNC(=O)C2CCCN(S(=O)(=O)N3CC(C)CC(C)C3)C2)cc1 (stereo not drawn)	0.6	85.0*	2.3	i	-5.8
O=C(NNC(=O)c1ccco1)c1ccc(NS(=O)(=O)c2cccs2)cc1	-0.9	-0.6	-1.1	i	-14.6
SMILES	CRFBP-R2 agonist	CRFR2-BP antag	cardiac RTF act	Myeloid diff MLP	Cardiac RTF inh
O=C(Nc1nnc(S(=O)(=O)N2CCCCCC2)s1)c1ccc(Br)cc1	11.2	30.2	-0.7	i	-1.6
Cc1cccc(NC(=S)NCc2ccccn2)c1	-1.0	0.6	-2.2	i	-8.5
Cc1ccccc1NC(=O)C1CCCN1S(=O)(=O)c1ccccc1C(F)(F)F (stereo not drawn)	-1.3	-1.4	-3.4	i	-3.9
Cc1ccc(N2CC(C(=O)Nc3ccc(S(=O)(=O)NCC4CCCO4)cc3)CC2=O)cc1C (stereo not drawn)	-0.2	-6.0	6.9	i	-15.1
O=C(O)CN1C(=O)/C(=C/c2ccc(N3CCCCC3)o2)SC1=S	5.6	-6.1	14.7	i	-12.5
Cc1cc(OCC(=O)NNC(=S)NC(=O)c2cccs2)ccc1Cl	44.9	-23.0	3.0	i	0.3
COc1ccc(C(=O)Nc2ccccc2C(=O)NCCN2CCOCC2)cc1	-1.2	8.0	2.5	i	-8.2
O=C(NCc1ccccc1C(F)(F)F)c1cccc2c1C(=O)c1ccc(N3CCC(N4CCCCC4)CC3)cc1S2(=O)=O	34.6	-19.0	/	+	/
COc1ccc(-c2csc(NC(=O)CCS(=O)(=O)c3ccccc3)n2)c(OC)c1	-0.1	-6.8	-1.2	+	-0.5
CCC1OC23CCCCC2C(C#N)(C(=N)O3)C1(C#N)C#N (stereo not drawn)	9.9	-3.3	35.1*	/	-40.5
O=C(Cc1ccc(Cl)cc1Cl)NC1CCCCCC1	-4.4	-7.4	2.0	+	-0.9
CCc1ccc(CN(Cc2cccnc2)C(=O)/C=C/c2ccc(OC)cc2)cc1	4.7	-0.5	5.2	+	-16.1
CC(=O)c1cccc(OCc2cc(C(=O)N3C[C@@H](C)O[C@@H](C)C3)no2)c1	-0.3	13.4	-2.0	i	-3.9
COc1ccc(-c2cc(=O)oc3c(C)c(OCC(=O)Nc4cccnc4)ccc23)cc1	-0.9	-13.5	-0.7	i	1.1
O=C(CCNC(=O)c1ccc(Br)cc1)NCc1ccco1	-1.4	-15.8	8.8	i	-10.9
COc1cccc(NC(=O)CN(C)CC(=O)Nc2ccc(C)c([N+](=O)[O-])c2)c1	-0.5	1.5	1.2	+	-3.7
CCc1cc(CNC(=O)c2ccc3nc(Cc4ccc(OC)c(OC)c4)oc3c2)on1	-0.2	0.1	1.3	i	-2.0
COc1cc(NC(=O)CSc2nc3ccccc3n2-c2ccccc2)c(C)cc1[N+](=O)[O-]	-1.6	54.6*	20.0	i	-8.7
COc1ccc(NC(=O)CN(C)C(=O)CSc2ccc3c(c2)OCCO3)cc1	180.5*	-131.1	2.6	i	-6.6
Cc1cc(Br)cn2c(Cc3cccc(Cl)c3)c(-c3ccco3)nc12	/	/	/	i	/
CN=Cc1nc(-c2ccccc2)oc1O	-1.2	17.1	-2.9	i	5.7
Cc1ccc(-n2nnnc2SCc2nnc(-c3ccccc3Br)o2)cc1	1.2	135.9*	-3.2	i	8.2
CC(=O)c1ccc2c(c1)c(C#N)c1ccccc1[n+]2[O-]	101.4*	-60.8	23.1	i	-18.3
Cc1ccc([C@H]2C[C@H](O)[C@@H](n3cc(COC(=O)c4ccccc4)nn3)CN2Cc2cccs2)cc1	2.6	-39.3	/	i	/
